# Reference: PubChem BioAssay (Tox21)
# Values joined by “and” are separate entries in the source; they are usually repeats but may differ in a detail not shown here. Identical values can stand only once. The source holds several records for some structures; these can differ, active in one and inactive in another. Active and inactive are the calls of the source. Entries that show only a call come without a potency. Unless noted, calls follow the shape of the dose curve; as a rule, active = well fitted curve in the direction sought with a large enough effect in the repeat runs; inconclusive = weak or mixed curves; inactive = no such curve, though single readings can be large; an effect the other way counts as inactive or inconclusive.
# Assays:
# [1] = qHTS assay for small molecule agonists of the p53 signaling pathway (AID 651631; calls by dose curve; also: nearly all actives have a fitted effect of over 15% in size)
# How it was run: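 Fluorescence intensity from cleaved LiveBLAzer B/G substrate (2 h, room temperature) served as the signal. Beforehand, HCT-116 reporter cells bearing p53 response elements were treated 16 h at 37 °C with DMSO-dissolved compounds.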
# [2] = qHTS assay for small molecules that induce genotoxicity in human embryonic kidney cells expressing luciferase-tagged ATAD5 (AID 651632); also: nearly all actives have a fitted effect of over 15% in size
# How it was run: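 Test compounds were delivered by pin tool onto HEK293T reporter cells (2,000/well) expressing ATAD5 fused to luciferase. After 16 hr at 37C, 5% CO2, Amplite was added for 30 min at room temperature and luminescence was measured.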
# [3] = qHTS assay for small molecule agonists of the p53 signaling pathway - cell viability (AID 651633; calls by dose curve; also: nearly all actives have a fitted effect of over 30% in size; also: potency is read from the fitted curve at half-maximal effect)
# How it was run: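 p53RE-bla cells were treated with compound for 16 hours at 37 C. Cytotoxicity was then measured as CellTiter-Glo luminescence after 30 min at room temperature.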
# [4] = qHTS assay for small molecules that induce genotoxicity in human embryonic kidney cells expressing luciferase-tagged ATAD5 - cell viability (AID 651634; calls by dose curve; also: nearly all actives have a fitted effect of over 25% in size; also: potency is read from the fitted curve at half-maximal effect)
# How it was run: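 Quantitative high-throughput format. HEK293T cells expressing ATAD5 fused to luciferase were plated at 2,000 cells/well and treated 15.5 hr with compound versus DMSO. Viability was determined by fluorescent live-cell protease substrate, 30 min at 37C.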
# [5] = qHTS assay for small molecule disruptors of the mitochondrial membrane potential - cell viability (AID 720634; calls by dose curve;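 also: human HepG2 liver cancer cells; nearly all actives have a fitted effect of over 20% in size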)
# How it was run: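 Same-well counter-screen: following the MMP dye addition, CellTiter-Glo was added to 1 hr compound-treated HepG2 cells and luminescence read after 30 min at room temperature.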
# [6] = qHTS assay for small molecule disruptors of the mitochondrial membrane potential (AID 720635); also: potency is read from the fitted curve at half-maximal effect
# How it was run: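 HepG2 cells exposed to compound 1 hr at 37C, then Mito-MPS dye 30 min. Ratio read of aggregate (540/590 nm) versus monomer (490/535 nm) fluorescence.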
# [7] = qHTS assay to test for compound auto fluorescence at 590 nm (red) in HepG2 cells (AID 720674); also: potency is read from the fitted curve at half-maximal effect
# How it was run: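 HepG2 cells, 2,000 per well in MEM with 10% FBS, attached overnight at 37 C, then got 23 nL compound or DMSO. After 1 hr at 37 C, 5% CO2, red fluorescence was read at 540/590 nm against Rose Bengal sodium as reference.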
# [8] = qHTS assay to test for compound auto fluorescence at 535 nm (green) in HepG2 cells (AID 720675); also: potency is read from the fitted curve at half-maximal effect
# [9] = qHTS assay to test for compound auto fluorescence at 460 nm (blue) in HEK293 cells (AID 720678)
# How it was run: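 Blue-channel (Ex/Em 405/460 nm) intensity measured in HEK293 cultures after overnight compound exposure at 37C; signal expressed relative to triamterene. Cells plated 2,000 per well in 10% dialyzed FBS medium and allowed 4-5 hr to attach.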
# [10] = qHTS assay to test for compound auto fluorescence at 590 nm (red) in HEK293 cells (AID 720679); also: potency is read from the fitted curve at half-maximal effect
# How it was run: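 Red-channel autofluorescence (Ex/Em 540/590 nm; Rose Bengal sodium reference) was measured after overnight 37C, 5% CO2 exposure of attached HEK293 cells, 2,000 per well in medium with 10% dialyzed FBS.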
# [11] = qHTS assay to test for compound auto fluorescence at 535 nm (green) in HEK293 cells (AID 720680)
# [12] = qHTS assay to test for compound auto fluorescence at 460 nm (blue) in HEK293 cell free culture (AID 720681)
# How it was run: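 Compounds were added to cell-free DMEM with 10% FBS and fluorescence read directly. The blue channel used 405 nm excitation and 460 nm emission, with triamterene as the reference fluorophore.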
# [13] = qHTS assay to test for compound auto fluorescence at 535 nm (green) in HEK293 cell free culture (AID 720682)
# How it was run: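 Intrinsic compound fluorescence is measured in culture medium containing 10% FBS, with excitation at 485 nm and detection at 535 nm, referenced to fluorescein.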
# [14] = qHTS assay to test for compound auto fluorescence at 590 nm (red) in HEK293 cell free culture (AID 720683)
# How it was run: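 Cell-free wells of DMEM with 10% FBS received compound, and intrinsic fluorescence was read at excitation/emission 540/590 nm. Values expressed as equivalence to Rose Bengal sodium.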
# [15] = qHTS assay to test for compound auto fluorescence at 590 nm (red) in HepG2 cell free culture (AID 720684); also: potency is read from the fitted curve at half-maximal effect
# How it was run: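 Rose Bengal sodium served as the reference for red signal. Test compounds were dispensed into serum-containing MEM (10% FBS) without cells, and plates were read at 540/590 nm.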
# [16] = qHTS assay to test for compound auto fluorescence at 460 nm (blue) in HepG2 cell free culture (AID 720685)
# How it was run: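 Cell-free plates of MEM plus 10% FBS received 23 nL compound or DMSO vehicle; blue-channel (405/460 nm) intensity scored against triamterene as reference fluorophore.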
# [17] = qHTS assay to test for compound auto fluorescence at 535 nm (green) in HepG2 cell free culture (AID 720686); also: potency is read from the fitted curve at half-maximal effect
# [18] = qHTS assay to test for compound auto fluorescence at 460 nm (blue) in HepG2 cells (AID 720687)
# How it was run: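 HepG2 cells in MEM with 10% FBS, attached overnight at 37 C, were exposed to compound or DMSO for 1 hr at 37 C, 5% CO2. Blue fluorescence was read at 405/460 nm, with triamterene as reference fluorophore.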
# [19] = target: Glucocorticoid receptor (Homo sapiens) (UniProt P04150); experiment: qHTS assay to identify small molecule agonists of the glucocorticoid receptor (GR) signaling pathway (AID 720691; active = well fitted activation curve with a large enough effect in the signal ratio in the repeat runs, not every such curve was filed as active; inconclusive = weak or mixed curves, or effect the other way; inactive = no such curve, though single readings can be large or run the other way; the % refers to the signal ratio; also: potency is read from the fitted curve at half-maximal effect); conditions: GR-bla HeLa, beta-lactamase reporter ratio, 18 h; activation: at 62.4 µM (top of the series) unless noted
# Sequence of Glucocorticoid receptor (Homo sapiens) (P04150 whole entry, looked up): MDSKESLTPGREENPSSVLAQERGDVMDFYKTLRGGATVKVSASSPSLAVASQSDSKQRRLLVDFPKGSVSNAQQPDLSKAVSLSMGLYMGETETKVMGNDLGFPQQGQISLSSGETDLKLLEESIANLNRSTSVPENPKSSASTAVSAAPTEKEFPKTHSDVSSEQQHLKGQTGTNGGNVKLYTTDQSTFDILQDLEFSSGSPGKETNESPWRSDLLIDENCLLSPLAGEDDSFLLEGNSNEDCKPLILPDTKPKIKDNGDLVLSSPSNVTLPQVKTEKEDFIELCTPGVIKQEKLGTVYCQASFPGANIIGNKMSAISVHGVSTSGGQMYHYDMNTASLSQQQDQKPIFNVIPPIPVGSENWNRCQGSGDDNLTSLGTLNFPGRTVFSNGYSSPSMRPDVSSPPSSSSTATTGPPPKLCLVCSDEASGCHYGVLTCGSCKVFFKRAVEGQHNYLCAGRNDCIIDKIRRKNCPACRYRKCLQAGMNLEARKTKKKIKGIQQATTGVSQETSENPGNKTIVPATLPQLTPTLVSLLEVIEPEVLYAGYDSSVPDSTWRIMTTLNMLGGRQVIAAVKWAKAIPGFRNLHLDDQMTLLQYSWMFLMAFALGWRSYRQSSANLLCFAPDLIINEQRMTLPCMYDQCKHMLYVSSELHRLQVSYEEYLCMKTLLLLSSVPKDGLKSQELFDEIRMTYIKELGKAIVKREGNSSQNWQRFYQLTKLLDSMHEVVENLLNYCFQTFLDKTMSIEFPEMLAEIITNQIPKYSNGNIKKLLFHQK
# How it was run: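 A HeLa cervical cancer line expressing GR and a glucocorticoid response element-driven beta-lactamase gene is treated with compounds for 18 h; LiveBLAzer B/G FRET substrate is then applied and fluorescence read.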
# [20] = target: Glucocorticoid receptor (Homo sapiens) (UniProt P04150); experiment: qHTS assay to identify small molecule antagonists of the glucocorticoid receptor (GR) signaling pathway (AID 720692; active = well fitted inhibition curve with a large enough effect in the signal ratio in the repeat runs, not every such curve was filed as active; inconclusive = weak or mixed curves, or effect the other way; inactive = no such curve, though single readings can be large or run the other way; the % refers to the signal ratio)
# How it was run: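 GRE-bla HeLa line, dex-stimulated (5 nM final). Compound exposure 18 h, 37 C. Beta-lactamase FRET read after 2 h RT substrate.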
# Tags tell the direction and shape of the fitted curve or compound fluorescence and quenching.
Structure (SMILES),Potency [1],Potency [2],Potency [3],Potency [4],Potency [5],Potency [6],Potency [7],Potency [8],outcome [9],Potency [10],outcome [11],outcome [12],outcome [13],Potency [14],Potency [15],outcome [16],Potency [17],outcome [18],Potency [19],Potency [20]
C[N+]1(CC2COC(c3ccccc3)(C3CCCCC3)O2)CCCCC1 (stereo not drawn),inactive,inactive,inactive,inactive,inactive,inactive,inactive,inactive,inactive,inactive,inactive,inactive,inactive,inactive,inactive,inactive,inactive,inactive,inactive,
OC[C@H]1O[C@@H](OCCc2ccc(O)cc2)[C@H](O)[C@@H](O)[C@@H]1O,inactive,inactive,inactive,inactive,inactive,inactive,inactive,inactive,inactive,inactive,inactive,inactive,inactive,inactive,inactive,inactive,inactive,inactive,inactive,inactive
CCCCC/C=C\C/C=C\CCCCCCCC(=O)NC(C)c1ccccc1 (stereo not drawn),inactive,inactive,inactive,inactive,inactive,inactive,,inactive,inactive,inactive,inactive,inactive,inactive,inactive,inactive,inactive,inactive,inactive,inactive,
c1ccc(-c2ccccn2)nc1,inactive,inactive,inactive,inactive,inactive,inactive,inactive,inactive,inactive,inactive,inactive,inactive,inactive,inactive,inactive,inactive,inactive,inactive,inactive,
COc1ccc(C(=O)N2CCN(CC(=O)N3CCOCC3)CC2)cc1,inactive,inactive,inactive,inactive,inactive,inactive,,inactive,inactive,inactive,inactive,inactive,inactive,,inactive,inactive,inactive,inactive,,
O=[N+]([O-])c1ccc2[nH]ncc2c1,inactive,inactive,inactive,inactive,inactive,38.5 µM (active),inactive,inactive,inactive,,inactive,inactive,inactive,,inactive,inactive,inactive,inactive,inactive,inactive
CCN(CC)CCNC(=O)c1cc(Br)c(N)cc1OC,inactive,inactive,inactive,inactive,inactive,inactive,inactive,inactive,inactive,inactive,,inactive,inactive,,inactive,inactive,inactive,inactive,,
CC(C)(O)c1ccc(CNC(=O)c2cccnc2Oc2ccc(F)cc2)cc1,inactive,inactive,inactive,inactive,inactive,inactive,inactive,inactive,inactive,,,inactive,inactive,inactive,inactive,inactive,inactive,inactive,inactive,inactive
COC(C)(C)CCO,inactive,inactive,inactive,inactive,inactive,inactive,inactive,inactive,inactive,inactive,inactive,inactive,inactive,inactive,inactive,inactive,inactive,inactive,inactive,inactive
C[C@H]1C[C@H]2[C@@H]3CCC4=CC(=O)C=C[C@]4(C)[C@@]3(Cl)[C@@H](O)C[C@]2(C)[C@@]1(O)C(=O)CO,inactive,inactive,inactive,inactive,inactive,inactive,inactive,inactive,inactive,inactive,inactive,inactive,inactive,,inactive,inactive,inactive,inactive,,
CN(C)c1ccc(CCO)cc1,inactive,inactive,inactive,inactive,inactive,inactive,,inactive,,inactive,inactive,inactive,inactive,inactive,inactive,inactive,inactive,inactive,,
CCCCCCCCO[C@@H]1O[C@H](CO)[C@@H](O)[C@H](O)[C@H]1O,inactive,inactive,inactive,inactive,inactive,,inactive,inactive,,inactive,,inactive,inactive,inactive,inactive,inactive,,inactive,inactive,inactive
O=S(=O)(Oc1ccc(Cl)cc1)c1ccccc1,inactive,inactive,inactive,inactive,,19.3 µM (active),,inactive,inactive,inactive,inactive,inactive,inactive,inactive,inactive,inactive,inactive,inactive,inactive,inactive
CC1=CCCC(C)(C)C12CCC(C)O2 (stereo not drawn),inactive,inactive,inactive,inactive,inactive,,inactive,inactive,inactive,inactive,inactive,inactive,inactive,inactive,inactive,inactive,inactive,inactive,,
CC(=O)NO,inactive,inactive,inactive,inactive,inactive,,inactive,inactive,,inactive,inactive,inactive,inactive,inactive,inactive,inactive,inactive,inactive,inactive,inactive
COc1ccc(C)cc1[N+](=O)[O-],inactive,inactive,inactive,inactive,inactive,,,inactive,,inactive,inactive,inactive,inactive,inactive,inactive,inactive,inactive,inactive,inactive,inactive
CCCCCC[C@@H](O)C/C=C\CCCCCCCC(=O)OC,inactive,inactive,inactive,inactive,inactive,,,inactive,inactive,inactive,inactive,inactive,inactive,inactive,inactive,inactive,inactive,inactive,,
COC(C)OC,inactive,inactive,inactive,inactive,inactive,,inactive,inactive,inactive,inactive,inactive,inactive,inactive,inactive,inactive,inactive,inactive,inactive,inactive,inactive
CCN(CC)c1ccc2c(-c3ccccc3C(=O)O)c3ccc(=[N+](CC)CC)cc-3oc2c1,inactive,inactive,inactive,21.7 µM (active),inactive,,1 µM (active),31.6 µM (active),inactive,1.12 µM [fluorescent] (active),,inactive,,,1.12 µM [fluorescent] (active),inactive,31.6 µM [fluorescent] (active),inactive,,
OCc1cc(C(O)CNCCCCCCOCCCCc2ccccc2)ccc1O (stereo not drawn),inactive,inactive,inactive and 26.6 µM (active),inactive,inactive,,inactive,inactive,inactive,inactive,inactive,inactive,inactive,inactive,inactive,inactive,inactive,inactive,inactive,inactive
CC(C)CC(=O)C1C(=O)c2ccccc2C1=O,inactive,inactive,inactive,inactive,,4.33 µM (active),inactive,inactive,inactive,inactive,inactive,inactive,inactive,inactive,inactive,inactive,inactive,inactive,inactive,
CN(C)C(=O)NC1(c2ccccc2)CCN(CC[C@@]2(c3ccc(F)c(F)c3)CN(C(=O)c3ccccc3)CCO2)CC1,inactive,inactive,inactive,inactive,inactive,,inactive,inactive,inactive,inactive,inactive,inactive,inactive,inactive,inactive,inactive,inactive,inactive,inactive,inactive
CCCCC(=O)OCC(=O)[C@H]1[C@H](C)C[C@H]2[C@@H]3C[C@H](F)C4=CC(=O)C=C[C@]4(C)[C@@]3(F)[C@@H](O)C[C@@]21C,inactive,inactive,inactive,inactive,inactive,,inactive,inactive,inactive,inactive,inactive,inactive,inactive,inactive,inactive,inactive,inactive,inactive,0.0076 µM [inconclusive] (active),
Nc1cccc(S(=O)(=O)c2cccc(N)c2)c1,inactive,inactive,inactive,inactive,inactive,,inactive,inactive,,inactive,,inactive,inactive,inactive,inactive,inactive,,inactive,inactive,inactive
Nc1ccccc1S(=O)(=O)c1ccccc1,inactive,inactive,inactive,inactive,inactive,,inactive,inactive,inactive,inactive,inactive,inactive,inactive,inactive,inactive,inactive,,inactive,inactive,inactive
Nc1cccc([N+](=O)[O-])c1,inactive,inactive,inactive,inactive,inactive,,inactive,inactive,inactive,inactive,inactive,inactive,inactive,inactive,inactive,inactive,inactive,inactive,inactive,
CCCCCCCCCOS(=O)(=O)O,inactive,inactive,inactive,inactive,inactive,,inactive,inactive,inactive,inactive,inactive,inactive,inactive,inactive,inactive,inactive,inactive,inactive,,
C=C(C)C(=O)OCCOCC,inactive,inactive,inactive,inactive,inactive,,inactive,inactive,inactive,inactive,inactive,inactive,inactive,inactive,inactive,inactive,inactive,inactive,inactive,
